# From PubChem BioAssay (EPA / NIEHS)
# Activity calls are given as the source filed them. Rule for the calls: active = hit-call score of the fitted dose curve at least 0.9, where 1 is the maximum; inactive = score below 0.9.
# Read-out: Interferon-gamma inducible Protein 10 (IP10), CXCL10 (gene 3627)
# Test: BSK_BE3C_IP10: BioMAP Diversity Plus: BE3C Assay for Interferon-gamma inducible Protein 10 (IP10) Biomarker Activity (AID 2283034)
# Conditions: primary human bronchial epithelial cells; actives raise or lower the signal
# Method in brief: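 IP-10 quantified by ELISA in human primary bronchial epithelial cell cultures at 24 hours post-dosing. Gain or loss of signal fitted relative to DMSO; parallel SRB staining assessed overt cytotoxicity.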
Structure (SMILES),outcome,AC50
Cc1c(COC(=O)[C@@H]2[C@H](/C=C(\Cl)C(F)(F)F)C2(C)C)cccc1-c1ccccc1,inactive,
COC(=O)N(C(=O)N1CO[C@@]2(C(=O)OC)Cc3cc(Cl)ccc3C2=N1)c1ccc(OC(F)(F)F)cc1,,11 µM (active)
CC1(C)CON(Cc2ccccc2Cl)C1=O,inactive,
Cn1c(-c2ccccc2)cc(-c2ccccc2)[n+]1C,,16.5 µM (active)
COC(=O)NC(=S)Nc1ccccc1NC(=S)NC(=O)OC,inactive,
CCSC(=O)N1CCCCCC1,inactive,
CCCCOCN(C(=O)CCl)c1c(CC)cccc1CC,,35.5 µM (active)
CC1(C)C(C=C(Cl)Cl)C1C(=O)OC(C#N)c1cccc(Oc2ccccc2)c1 (stereo not given),inactive,
CCOP(=S)(OCC)Oc1nc(Cl)n(C(C)C)n1,inactive,
O=P(O)(O)CCCl,inactive,
C=CCOC(=O)C(C)(C)OC(=O)c1cc(-n2c(=O)cc(C(F)(F)F)n(C)c2=O)ccc1Cl,inactive,
COCc1cnc(C2=NC(C)(C(C)C)C(=O)N2)c(C(=O)O)c1 (stereo not given),inactive,
CCCC(=NOCC)C1=C(O)CC(CC(C)SCC)CC1=O (stereo not given),inactive,
COCC(=O)N(c1c(C)cccc1C)C(C)C(=O)OC (stereo not given),inactive,

# Read-out: Monokine induced gamma interferon (MIG), CXCL9 (gene 4283)
# Test: BSK_BE3C_MIG: BioMAP Diversity Plus: BE3C Assay for Monokine induced gamma interferon (MIG) Biomarker Activity (AID 2283035);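 for outcome: MIG protein measured by ELISA in BE3C cultures after 24 h of dosing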
# Conditions: primary human bronchial epithelial cells; actives raise or lower the signal
# Method in brief: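 ELISA quantified MIG after 24 h exposure of primary bronchial epithelial cultures, analysed in both directions relative to DMSO. Cytotoxicity tracked in parallel cultures by sulforhodamine B staining.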
Structure (SMILES),outcome,AC50
Cc1c(COC(=O)[C@@H]2[C@H](/C=C(\Cl)C(F)(F)F)C2(C)C)cccc1-c1ccccc1,inactive,
O=c1n(Cl)c(=O)n(Cl)c(=O)n1Cl,inactive,
CC1(C)CCC(=Cc2ccc(Cl)cc2)C1(O)Cn1cncn1 (stereo not given),inactive,
COC(=O)N(C(=O)N1CO[C@@]2(C(=O)OC)Cc3cc(Cl)ccc3C2=N1)c1ccc(OC(F)(F)F)cc1,inactive,
CC1(C)CON(Cc2ccccc2Cl)C1=O,inactive,
Cn1c(-c2ccccc2)cc(-c2ccccc2)[n+]1C,inactive,
COC(=O)NC(=S)Nc1ccccc1NC(=S)NC(=O)OC,inactive,
N#CN=C1SCCN1Cc1ccc(Cl)nc1,inactive,
CS(=O)(=O)c1cc(C(F)(F)F)ccc1C(=O)c1cnoc1C1CC1,inactive,
COP(=S)(OC)SCn1nnc2ccccc2c1=O,inactive,
CCSC(=O)N1CCCCCC1,inactive,
O=C(O)c1c(Cl)ccc2cc(Cl)cnc12,inactive,
CCCCOCN(C(=O)CCl)c1c(CC)cccc1CC,,36.5 µM (active)
CC(C)N1C(=O)c2ccccc2NS1(=O)=O,inactive,
CCCCC(O)(Cn1cncn1)c1ccc(Cl)cc1Cl (stereo not given),inactive,
COCC(C)N(C(=O)CCl)c1c(C)csc1C (stereo not given),inactive,
CC1(C)C(C=C(Cl)Cl)C1C(=O)OC(C#N)c1cccc(Oc2ccccc2)c1 (stereo not given),inactive,
CCOP(=S)(OCC)Oc1nc(Cl)n(C(C)C)n1,inactive,

Structure (SMILES),outcome,AC50
COP(=O)(OC)O/C(C)=C/C(=O)N(C)C,inactive,
CCN(CC)c1nc(C)cc(OP(=S)(OC)OC)n1,inactive,
Cc1cc(C)nc(Nc2ccccc2)n1,inactive,
O=P(O)(O)CCCl,inactive,
CC(C)(C)C(=O)C(Oc1ccc(Cl)cc1)n1cncn1 (stereo not given),inactive,
C=C(C)CN(CC)c1c([N+](=O)[O-])cc(C(F)(F)F)cc1[N+](=O)[O-],inactive,
C=CCOC(=O)C(C)(C)OC(=O)c1cc(-n2c(=O)cc(C(F)(F)F)n(C)c2=O)ccc1Cl,inactive,
CCN(CC)C(=O)C(C)Oc1cccc2ccccc12 (stereo not given),inactive,
COCc1cnc(C2=NC(C)(C(C)C)C(=O)N2)c(C(=O)O)c1 (stereo not given),inactive,
O=C1C2CC=CCC2C(=O)N1SC(Cl)(Cl)Cl (stereo not given),,13.5 µM (active)
CCCC(=NOCC)C1=C(O)CC(CC(C)SCC)CC1=O (stereo not given),inactive,
CO/N=C(/C1=NOCCO1)c1ccccc1Oc1ncnc(Oc2ccccc2Cl)c1F,inactive,
CC(C)Oc1cccc(NC(=O)c2ccccc2C(F)(F)F)c1,inactive,
CC(C)C1(C)N=C(c2ncccc2C(=O)O)NC1=O (stereo not given),inactive,
COCC(=O)N(c1c(C)cccc1C)C(C)C(=O)OC (stereo not given),inactive,
CC(C)N1C(=O)N(c2ccccc2)CSC1=NC(C)(C)C,inactive,
CCNP(=S)(OC)O/C(C)=C/C(=O)OC(C)C (stereo not given),inactive,
CNC(=O)Oc1cccc2ccccc12,inactive,

# Read-out: Transforming growth factor beta 1 (TGFb1), TGFB1 (gene 7040)
# Test: BSK_BE3C_TGFb1: BioMAP Diversity Plus: BE3C Assay for Transforming growth factor beta 1 (TGFb1) Biomarker Activity (AID 2283036;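 for outcome: TGF-b1 protein level measured by ELISA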)
# Conditions: primary human bronchial epithelial cells; actives raise or lower the signal
# Method in brief: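 ELISA readout of TGF-b1 from human lung bronchial epithelial primary cells, taken 24 h post-treatment. Gain or loss of signal fitted relative to DMSO baseline, with parallel SRB staining for overt cytotoxicity.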
Structure (SMILES),outcome,AC50
Cc1c(COC(=O)[C@@H]2[C@H](/C=C(\Cl)C(F)(F)F)C2(C)C)cccc1-c1ccccc1,inactive,
O=c1n(Cl)c(=O)n(Cl)c(=O)n1Cl,inactive,
CC1(C)CCC(=Cc2ccc(Cl)cc2)C1(O)Cn1cncn1 (stereo not given),inactive,
COC(=O)N(C(=O)N1CO[C@@]2(C(=O)OC)Cc3cc(Cl)ccc3C2=N1)c1ccc(OC(F)(F)F)cc1,inactive,
CC1(C)CON(Cc2ccccc2Cl)C1=O,,37.2 µM (active)
Cn1c(-c2ccccc2)cc(-c2ccccc2)[n+]1C,inactive,
COC(=O)NC(=S)Nc1ccccc1NC(=S)NC(=O)OC,inactive,
N#CN=C1SCCN1Cc1ccc(Cl)nc1,inactive,
CS(=O)(=O)c1cc(C(F)(F)F)ccc1C(=O)c1cnoc1C1CC1,inactive,
COP(=S)(OC)SCn1nnc2ccccc2c1=O,inactive,
CCSC(=O)N1CCCCCC1,inactive,
O=C(O)c1c(Cl)ccc2cc(Cl)cnc12,inactive,
CCCCOCN(C(=O)CCl)c1c(CC)cccc1CC,,31.9 µM (active)
CCCCC(O)(Cn1cncn1)c1ccc(Cl)cc1Cl (stereo not given),inactive,
COCC(C)N(C(=O)CCl)c1c(C)csc1C (stereo not given),inactive,
CC1(C)C(C=C(Cl)Cl)C1C(=O)OC(C#N)c1cccc(Oc2ccccc2)c1 (stereo not given),inactive,
CCOP(=S)(OCC)Oc1nc(Cl)n(C(C)C)n1,inactive,
COP(=O)(OC)O/C(C)=C/C(=O)N(C)C,inactive,

Structure (SMILES),outcome,AC50
CCN(CC)c1nc(C)cc(OP(=S)(OC)OC)n1,inactive,
Cc1cc(C)nc(Nc2ccccc2)n1,inactive,
O=P(O)(O)CCCl,inactive,
CC(C)(C)C(=O)C(Oc1ccc(Cl)cc1)n1cncn1 (stereo not given),inactive,
C=C(C)CN(CC)c1c([N+](=O)[O-])cc(C(F)(F)F)cc1[N+](=O)[O-],inactive,
C=CCOC(=O)C(C)(C)OC(=O)c1cc(-n2c(=O)cc(C(F)(F)F)n(C)c2=O)ccc1Cl,inactive,
CCN(CC)C(=O)C(C)Oc1cccc2ccccc12 (stereo not given),inactive,
COCc1cnc(C2=NC(C)(C(C)C)C(=O)N2)c(C(=O)O)c1 (stereo not given),inactive,
O=C1C2CC=CCC2C(=O)N1SC(Cl)(Cl)Cl (stereo not given),,12.7 µM (active)
CCCC(=NOCC)C1=C(O)CC(CC(C)SCC)CC1=O (stereo not given),inactive,
CO/N=C(/C1=NOCCO1)c1ccccc1Oc1ncnc(Oc2ccccc2Cl)c1F,inactive,
CC(C)Oc1cccc(NC(=O)c2ccccc2C(F)(F)F)c1,inactive,
CC(C)C1(C)N=C(c2ncccc2C(=O)O)NC1=O (stereo not given),inactive,
COCC(=O)N(c1c(C)cccc1C)C(C)C(=O)OC (stereo not given),inactive,
CC(C)N1C(=O)N(c2ccccc2)CSC1=NC(C)(C)C,inactive,
CCNP(=S)(OC)O/C(C)=C/C(=O)OC(C)C (stereo not given),inactive,
CNC(=O)Oc1cccc2ccccc12,inactive,
